# Results as given in paper PMC7862700, “An all-to-all approach to the identification of sequence-specific readers for epigenetic DNA modifications on cytosine”.
# How the values were obtained:
# Experiment in all cases: DAPPL (digital affinity profiling via proximity ligation, sequencing); 10 mM Tris-HCl pH 7.5, 50 mM NaCl, 1 mM DTT, 4% glycerol, room temperature, 30 min; GST-TFs on glutathione beads, 16-mer random dsDNA library, 0.1% formaldehyde crosslink after washing; high values mean tight binding
# Details in all cases: protein: recombinant; tags: N-terminal GST; dsDNA, one strand shown
# ETV2 = target: T1, ETV2 (Homo sapiens, UniProt O00321 1-342)
# T1 sequence: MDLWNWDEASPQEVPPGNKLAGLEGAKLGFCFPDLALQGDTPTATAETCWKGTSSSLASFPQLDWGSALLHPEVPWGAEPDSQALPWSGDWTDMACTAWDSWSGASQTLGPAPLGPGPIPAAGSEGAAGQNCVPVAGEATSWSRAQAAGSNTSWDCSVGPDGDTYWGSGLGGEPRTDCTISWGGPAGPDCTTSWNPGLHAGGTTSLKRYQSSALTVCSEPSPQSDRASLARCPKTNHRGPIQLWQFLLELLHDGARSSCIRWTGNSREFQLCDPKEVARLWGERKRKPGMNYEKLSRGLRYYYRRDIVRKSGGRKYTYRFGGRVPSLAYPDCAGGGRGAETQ
# Procedure, shortened: (§1)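 A tag-only sample was pooled with DNA-barcoded human transcription factors that had been expressed in yeast as GST fusions and captured on glutathione beads. The pools were incubated for 30 min at room temperature with 200 nmole of a random double-stranded 16-mer DNA library in Tris/NaCl/DTT/glycerol buffer, then washed, crosslinked with 0.1% formaldehyde, proximity-ligated (BsaI/T4 ligase, 1 h, 37 °C), PCR-amplified and sequenced on an Illumina NextSeq500. Binding signal is each hexamer's read frequency for a factor divided by its frequency for the tag-only sample.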
# ELF3 = target: T2, ELF3 (Homo sapiens, UniProt P78545 1-371)
# T2 sequence: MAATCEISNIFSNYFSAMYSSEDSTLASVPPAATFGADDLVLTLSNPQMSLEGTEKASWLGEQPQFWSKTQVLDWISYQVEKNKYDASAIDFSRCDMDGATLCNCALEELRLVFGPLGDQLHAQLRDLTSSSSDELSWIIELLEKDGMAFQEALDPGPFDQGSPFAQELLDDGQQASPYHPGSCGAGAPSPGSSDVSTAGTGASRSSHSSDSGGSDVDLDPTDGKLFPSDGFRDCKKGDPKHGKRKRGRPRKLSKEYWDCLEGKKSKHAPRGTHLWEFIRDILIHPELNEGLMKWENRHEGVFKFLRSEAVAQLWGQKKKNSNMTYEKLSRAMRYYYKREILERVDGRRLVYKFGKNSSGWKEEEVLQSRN
# Procedure, shortened: as §1
# ETV1 = ETV1 (Homo sapiens, UniProt P50549 1-477)
# Procedure, shortened: as §1
# ERF = target: T3, ERF (Homo sapiens, UniProt P50548 1-548)
# T3 sequence: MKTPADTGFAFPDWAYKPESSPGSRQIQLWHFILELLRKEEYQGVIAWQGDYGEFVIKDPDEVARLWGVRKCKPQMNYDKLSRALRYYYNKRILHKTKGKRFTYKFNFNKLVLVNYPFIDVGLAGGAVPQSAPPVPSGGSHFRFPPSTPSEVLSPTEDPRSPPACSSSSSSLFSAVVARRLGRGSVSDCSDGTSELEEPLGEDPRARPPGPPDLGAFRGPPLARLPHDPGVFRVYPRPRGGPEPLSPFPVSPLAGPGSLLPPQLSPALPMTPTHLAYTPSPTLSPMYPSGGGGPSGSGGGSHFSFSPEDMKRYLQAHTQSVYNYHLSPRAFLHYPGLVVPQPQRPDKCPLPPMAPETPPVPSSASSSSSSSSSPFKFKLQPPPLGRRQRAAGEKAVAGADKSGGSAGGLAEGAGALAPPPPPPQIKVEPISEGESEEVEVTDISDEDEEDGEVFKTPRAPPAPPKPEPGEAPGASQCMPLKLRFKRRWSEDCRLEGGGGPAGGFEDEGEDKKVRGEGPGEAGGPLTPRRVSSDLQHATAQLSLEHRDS
# Procedure, shortened: as §1
# ETV3L = target: T4, ETV3L (Homo sapiens, UniProt Q6ZN32 1-361)
# T4 sequence: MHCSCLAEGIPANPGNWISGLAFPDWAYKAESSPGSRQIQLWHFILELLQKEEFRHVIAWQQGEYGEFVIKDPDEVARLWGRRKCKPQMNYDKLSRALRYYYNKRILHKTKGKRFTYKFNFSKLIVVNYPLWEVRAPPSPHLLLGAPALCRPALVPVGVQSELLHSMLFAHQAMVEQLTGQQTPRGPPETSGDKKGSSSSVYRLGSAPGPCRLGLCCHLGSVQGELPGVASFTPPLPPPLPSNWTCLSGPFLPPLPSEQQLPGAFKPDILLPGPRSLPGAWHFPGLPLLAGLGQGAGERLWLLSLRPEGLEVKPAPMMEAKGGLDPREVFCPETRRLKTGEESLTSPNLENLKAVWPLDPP
# Procedure, shortened: as §1
# ETS2 = target: T5, ETS2 (Homo sapiens, UniProt P15036 1-469)
# T5 sequence: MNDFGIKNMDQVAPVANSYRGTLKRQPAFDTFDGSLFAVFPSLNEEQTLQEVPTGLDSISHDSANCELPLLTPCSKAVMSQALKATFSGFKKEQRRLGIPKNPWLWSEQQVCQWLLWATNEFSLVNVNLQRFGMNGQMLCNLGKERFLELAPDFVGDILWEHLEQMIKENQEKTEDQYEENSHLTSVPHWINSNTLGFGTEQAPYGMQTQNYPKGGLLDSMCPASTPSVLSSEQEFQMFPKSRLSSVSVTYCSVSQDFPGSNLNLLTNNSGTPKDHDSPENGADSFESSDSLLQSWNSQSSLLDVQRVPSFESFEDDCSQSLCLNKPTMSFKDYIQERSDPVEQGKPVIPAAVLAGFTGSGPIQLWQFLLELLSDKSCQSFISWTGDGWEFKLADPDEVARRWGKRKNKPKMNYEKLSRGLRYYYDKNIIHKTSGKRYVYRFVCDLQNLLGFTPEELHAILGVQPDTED
# Procedure, shortened: as §1
# SPDEF = target: T6, SPDEF (Homo sapiens, UniProt O95238 1-335)
# T6 sequence: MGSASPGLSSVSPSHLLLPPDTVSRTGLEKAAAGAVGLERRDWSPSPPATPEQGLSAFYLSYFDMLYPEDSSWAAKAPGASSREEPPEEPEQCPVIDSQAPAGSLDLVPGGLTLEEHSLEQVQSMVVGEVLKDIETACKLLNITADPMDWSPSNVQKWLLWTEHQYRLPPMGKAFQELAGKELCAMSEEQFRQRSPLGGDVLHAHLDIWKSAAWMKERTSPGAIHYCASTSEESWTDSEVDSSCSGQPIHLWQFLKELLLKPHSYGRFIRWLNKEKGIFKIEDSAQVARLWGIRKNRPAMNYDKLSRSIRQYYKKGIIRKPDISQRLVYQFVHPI
# Procedure, shortened: as §1
# ETV7 = target: T7, ETV7 (Homo sapiens, UniProt Q9Y603 1-341)
# T7 sequence: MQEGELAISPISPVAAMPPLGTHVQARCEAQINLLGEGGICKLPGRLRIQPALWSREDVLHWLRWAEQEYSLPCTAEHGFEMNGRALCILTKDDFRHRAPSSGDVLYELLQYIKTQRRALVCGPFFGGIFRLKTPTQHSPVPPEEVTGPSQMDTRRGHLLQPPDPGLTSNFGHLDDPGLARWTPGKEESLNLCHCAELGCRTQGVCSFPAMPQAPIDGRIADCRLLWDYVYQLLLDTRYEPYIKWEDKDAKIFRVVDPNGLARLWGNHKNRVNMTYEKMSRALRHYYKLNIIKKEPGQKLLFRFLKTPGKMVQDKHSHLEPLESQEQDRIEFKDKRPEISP
# Procedure, shortened: as §1
# ETV3 = target: T8, ETV3 (Homo sapiens, UniProt P41162-2 1-143)
# T8 sequence: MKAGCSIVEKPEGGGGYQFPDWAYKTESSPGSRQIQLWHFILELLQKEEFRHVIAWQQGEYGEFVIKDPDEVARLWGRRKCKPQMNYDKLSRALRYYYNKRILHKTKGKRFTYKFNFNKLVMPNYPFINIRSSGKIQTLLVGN
# Procedure, shortened: as §1
# ETV6 = ETV6 (Homo sapiens, UniProt P41212 1-452)
# Procedure, shortened: as §1
# ETV1, sequence (P50549 whole entry): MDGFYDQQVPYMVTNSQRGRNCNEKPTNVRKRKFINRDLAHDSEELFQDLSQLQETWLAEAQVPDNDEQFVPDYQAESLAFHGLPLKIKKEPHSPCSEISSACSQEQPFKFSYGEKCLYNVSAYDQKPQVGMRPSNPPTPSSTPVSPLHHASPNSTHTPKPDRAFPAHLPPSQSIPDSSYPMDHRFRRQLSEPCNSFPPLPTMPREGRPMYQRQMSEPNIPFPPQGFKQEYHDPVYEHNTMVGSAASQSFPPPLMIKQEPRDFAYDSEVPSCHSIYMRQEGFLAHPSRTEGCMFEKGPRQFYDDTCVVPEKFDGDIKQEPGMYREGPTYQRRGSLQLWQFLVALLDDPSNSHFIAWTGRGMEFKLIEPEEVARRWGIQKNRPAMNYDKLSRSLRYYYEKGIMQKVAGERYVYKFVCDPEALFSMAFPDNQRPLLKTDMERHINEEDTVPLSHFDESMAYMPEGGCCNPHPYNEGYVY
# ETV6, sequence (P41212 whole entry): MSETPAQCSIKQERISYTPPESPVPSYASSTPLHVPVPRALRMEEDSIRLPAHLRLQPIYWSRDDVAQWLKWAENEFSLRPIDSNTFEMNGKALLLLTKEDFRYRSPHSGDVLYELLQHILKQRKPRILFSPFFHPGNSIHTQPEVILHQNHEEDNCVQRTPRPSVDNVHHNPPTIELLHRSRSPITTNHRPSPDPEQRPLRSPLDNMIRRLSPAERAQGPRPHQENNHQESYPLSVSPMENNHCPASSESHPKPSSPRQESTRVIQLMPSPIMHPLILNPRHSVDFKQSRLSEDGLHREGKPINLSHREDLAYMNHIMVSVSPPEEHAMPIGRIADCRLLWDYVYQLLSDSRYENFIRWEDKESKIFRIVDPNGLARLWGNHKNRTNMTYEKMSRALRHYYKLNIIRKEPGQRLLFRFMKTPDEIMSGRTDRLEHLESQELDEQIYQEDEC
sequence,measurement,setting,value
GCTATC,binding signal,ETV2,"1.04 fold enrichment (6-mer frequency, TF over GST control)"
same,binding signal,ELF3,"1.04 fold enrichment (6-mer frequency, TF over GST control)"
same,binding signal,ETV1,"1.09 fold enrichment (6-mer frequency, TF over GST control)"
same,binding signal,ERF,"1.13 fold enrichment (6-mer frequency, TF over GST control)"
same,binding signal,ETV3L,"1.07 fold enrichment (6-mer frequency, TF over GST control)"
same,binding signal,ETS2,"1.01 fold enrichment (6-mer frequency, TF over GST control)"
same,binding signal,SPDEF,"1.11 fold enrichment (6-mer frequency, TF over GST control)"
same,binding signal,ETV7,"1.18 fold enrichment (6-mer frequency, TF over GST control)"
same,binding signal,ETV3,"1.03 fold enrichment (6-mer frequency, TF over GST control)"
same,binding signal,ETV6,"1.06 fold enrichment (6-mer frequency, TF over GST control)"
